The list is not random: actives were taken first. Their share in the collection is about 2.4%.
POLI inh: inhibitors of human DNA polymerase iota; Q9UNA4; Pol iota fluorescent replication assay, 10 min; Potency, µM (titrated, usually from 115 µM), for inactives: at the highest dose activity, negative = inhibition, hits mostly inhibitors; 1% of 390,000 active; AID 588590
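Fluorescent replication assay read twice, at 0 min and 10 min after adding 50 nM (final) substrate. Enzyme (10 nM) and compounds were first incubated 15 min at room temperature; enzyme-free buffer wells were negative controls.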
FEN1 inh: blocks human flap endonuclease 1; Potency, µM (titrated, usually from 114 µM), for the others: at the highest dose activity change, negative = inhibition, actives largely listed as inhibitors; AID 588795; Recombinant FEN1 flap cleavage, fluorescence, 15 min; 0.35% of 390,000 active; note: % is set by controls: 0 for no effect and ±100 for the full control effect; nearly all actives have a fitted effect of over 65% in size
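Potency values derive from four-parameter Hill fits of normalized qHTS data. The reaction used 10 nM FEN1 preincubated 15 min at room temperature with compound, then 50 nM DNA substrate, read at 0 and 15 min.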
Pol beta inh: blocks human DNA polymerase beta activity | 1.3% of 340,000 active | Pol beta primer extension/strand displacement, fluorescence kinetic | AID 485314 | Potency, µM (doses to about 114 µM), for inactives: at the top dose activity change, negative = inhibition, most hits filed as inhibitors; note: % is set by controls: 0 for no effect and ±100 for the full control effect
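Preincubation: enzyme (10 nM) with compound, 15 min, RT. Reaction: substrate added to 50 nM final. Reads: 0 and 10 min. Analysis: normalized, Hill fit.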
POLK inh: inhibitors of human DNA polymerase kappa | 0.53% of 400,000 active | Potency, µM (titrated, usually from 107 µM), without a hit: at the highest dose activity, negative = inhibition, most hits filed as inhibitors | purified Pol kappa, fluorescent DNA synthesis assay, 10 min; note: % is set by controls: 0 for no effect and ±100 for the full control effect
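Here, compound and 10 nM enzyme are combined for 15 min at room temperature; adding 50 nM substrate (final) starts DNA synthesis, tracked by fluorescence at 0 and 10 min against buffer-only wells.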
Pol eta inh: inhibitors of human DNA polymerase eta. Q9Y253. 1.2% of 390,000 active. recombinant Pol eta, fluorescent DNA replication assay. AID 588591. Potency, µM (titrated, usually from 114 µM), for inactives: at the highest dose activity change, negative = inhibition, usual class: inhibitors; note: % is set by controls: 0 for no effect and ±100 for the full control effect
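Pol eta (10 nM) was preincubated with compounds for 15 min at room temperature, after which fluorescent replication substrate (50 nM final) was added to start the reaction. Fluorescence was read kinetically at 0 and 10 min.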
WRN inhibitor: inhibitors of human WRN helicase; 0.46% of 360,000 active; Q14191; Potency, µM (top dose mostly 114 µM), inactives show at the top dose activity change, negative = inhibition, actives largely listed as inhibitors; AID 651768; WRN helicase unwinding, fluorescent forked duplex, kinetic; note: % is set by controls: 0 for no effect and ±100 for the full control effect; nearly all actives have a fitted effect of over 55% in size
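Kinetic red-fluorescence monitoring (525/598 nm) tracks WRN helicase activity after 100 nM fluorophore-quencher forked duplex and 2 mM ATP are added to 20 nM enzyme pretreated 15 min at room temperature with compound.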
* marks the source's active call; other numbers are inactive results; [ ] = another dose, or the depositor's remark. Calls come from the whole dose curve; as a rule, active = well fitted curve in the direction sought with a large enough effect; inconclusive = small, poorly fitted or top-dose-only effect, or another doubt; inactive = no such curve, though single readings can be large; an effect the other way counts as inactive or inconclusive. Potency is the fitted concentration of half-maximal effect.

For CNCc1ccccc1Sc1cccc(O)c1 the results were POLI inh 113%, FEN1 inh -2%, Pol beta inh 14%, POLK inh -18%, Pol eta inh 3% and WRN inhibitor -10%.
Screening COc1ccc(-c2noc(-c3ccc(NCc4ccccc4OC)c([N+](=O)[O-])c3)n2)cc1 returned POLI inh -5%, FEN1 inh 9%, Pol beta inh -2%, POLK inh 0% and Pol eta inh -13%.
`CC1(C)NC(=O)N(CN2C(=O)NC(C)(C)C2=O)C1=O` gave POLI inh -4%, FEN1 inh -2%, Pol beta inh 79µM*, POLK inh 2%, Pol eta inh -8% and WRN inhibitor 5%.
For CN(c1ccc(C(=O)NCCSCc2ccco2)cc1)S(C)(=O)=O the results were POLI inh 7%, FEN1 inh -4%, Pol beta inh 1µM*, POLK inh -2%, Pol eta inh -14% and WRN inhibitor -13%.
CC(C)N(Cc1ccccc1)C(=O)CCS(=O)(=O)c1cc2c(cc1Cl)NC(=O)CO2 was read as POLI inh 37%, FEN1 inh 15%, Pol beta inh 14%, POLK inh 3% and Pol eta inh -12%.
`COc1cccc(OCC(=O)NNC(=O)c2ccc(-c3ccccc3)cc2)c1` gave POLI inh inconclusive, FEN1 inh 10%, Pol beta inh 79µM*, POLK inh -14%, Pol eta inh -16% and WRN inhibitor -10%.
COC(=O)CCC(=O)OC1(C)C(=O)C=C2C=C3CCCN3C=C2C1=O (stereo unspecified) was read as POLI inh inconclusive, FEN1 inh inconclusive, Pol beta inh -26%, POLK inh inconclusive, Pol eta inh 50µM* and WRN inhibitor -3%.
For CCc1cc(C(=O)/C=C/c2cc3c(cc2C)OCCO3)c(O)cc1O the results were POLI inh 16%, FEN1 inh 3% and POLK inh -4%.
Screening CCOc1cccc(C(c2c(C)n(C)n(-c3ccccc3)c2=O)c2c(C)n(C)n(-c3ccccc3)c2=O)c1OC returned POLI inh -1%, FEN1 inh 20%, Pol beta inh -3%, POLK inh -11%, Pol eta inh -20% and WRN inhibitor 0%.
For Cc1noc(NS(=O)(=O)c2ccc(NC(=O)c3ccc(N4C(=O)c5ccccc5C4=O)cc3)cc2)c1C the results were POLI inh inconclusive, FEN1 inh -22%, Pol beta inh 35µM*, POLK inh inconclusive, Pol eta inh 79µM* and WRN inhibitor inconclusive.
For CCNc1nc(Cl)nc(-c2cn(-c3ccccc3)c3ccccc23)n1 the results were POLI inh -18%, FEN1 inh 9%, Pol beta inh 79µM*, POLK inh -8%, Pol eta inh 3% and WRN inhibitor -1%.
Screening O=C(COc1ccc2c3c(c(=O)oc2c1)CCC3)Nc1ccc(CCO)cc1 returned POLI inh inconclusive, FEN1 inh 13%, Pol beta inh inconclusive, POLK inh -3%, Pol eta inh 50µM* and WRN inhibitor -15%[11.6 µM].
Screening CCOc1ccc(-n2c(=S)sc3c(=O)[nH]c(SCC(=O)NCc4ccco4)nc32)cc1 returned POLI inh inconclusive, FEN1 inh 9%, Pol beta inh 35µM*, POLK inh -32%, Pol eta inh 56µM* and WRN inhibitor -24%.
Screening Cc1cccc2c1-c1sc(C(=O)Nc3cccc([N+](=O)[O-])c3C)cc1CO2 returned POLI inh 7%, FEN1 inh -9%, Pol beta inh 0.2µM*, POLK inh -9%, Pol eta inh -6% and WRN inhibitor -3%.
Screening O=C(O)CCC(=O)N1CCc2cc(S(=O)(=O)N3CC=C(c4ccccc4)CC3)ccc21 returned POLI inh inconclusive, FEN1 inh -2%, Pol beta inh 22µM*, POLK inh inconclusive, Pol eta inh inconclusive and WRN inhibitor -1%.
